Out of some 360,000 compounds screened, about 2,300 (0.64%) were called active. Rule as the data show it: active = inhibition mostly above about 40% (no sharp cut-off); inactive = mostly below about 27%. Only a selection was taken, and actives are over-represented in it overall.
Each molecule was assayed against Sentrin-specific protease 8 (Homo sapiens) (UniProt Q96LD8) (assay: blockers of SENP8 deneddylase activity – biochemical, fluorescence, Nedd8 protein substrate, uHTS, primary screen (AID 602440)). Conditions: recombinant SENP8, Nedd8 substrate fluorescence; at 20 µM; active compounds read high.
Sentrin-specific protease 8 (Homo sapiens), sequence (Q96LD8 whole entry, looked up): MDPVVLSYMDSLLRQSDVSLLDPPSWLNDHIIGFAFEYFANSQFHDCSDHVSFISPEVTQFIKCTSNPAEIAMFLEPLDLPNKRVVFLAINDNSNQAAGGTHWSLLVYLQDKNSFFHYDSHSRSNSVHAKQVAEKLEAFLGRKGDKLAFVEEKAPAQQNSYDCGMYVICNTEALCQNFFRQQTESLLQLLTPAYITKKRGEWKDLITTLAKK

Row | Compound | inhibition
1 | CN1C2CCC1CC(NC(=O)c1ccc([N+](=O)[O-])cc1)C2 (stereo unspecified) | 17.8% (inactive)
2 | CC(C(=O)NC1CCCC1)N1CCN(S(=O)(=O)c2ccccc2Cl)CC1 (stereo unspecified) | 7.4% (inactive)
3 | O=[N+]([O-])c1ncc(Br)cc1Nc1ccccc1 | 22.6% (inactive)
4 | O=C(NCCC1CCCCN1S(=O)(=O)c1ccccc1)C(=O)NCC1CCCO1 (stereo unspecified) | 7.7% (inactive)
5 | COc1ccc(Cc2nnc(SCC(=O)c3cccc([N+](=O)[O-])c3)n2C)cc1 | 10.4% (inactive)
6 | CN1CCc2ccccc2C1Cc1ccccc1NC(=O)c1sc2ccccc2c1Cl (stereo unspecified) | 53.8% (active)
7 | Cc1ccc(N2C(=O)CN=C2Nc2nc(C)cc(C)n2)cc1 | 31.7% (inactive)
8 | COc1ccc(C(=O)c2c3ccc([N+](=O)[O-])cc3[n+]([O-])n2CCCN)cc1 | 48.4% (active)
9 | COc1ccc2c(c1)c(=Cc1ccc(N(C)C)cc1)c1cc(-c3ccccc3)[n+](C)n12 | -127% (inactive)
10 | CCCc1cc(=O)[nH]c(SCC(=O)c2c(N)n(CC(C)C)c(=O)n(C)c2=O)n1 | 2.3% (inactive)
11 | COc1cc(C(C(=O)NC2CCCC2)N(C(=O)c2ccco2)c2ccccc2C(C)=O)cc(OC)c1OC (stereo unspecified) | 10.1% (inactive)
12 | CC(C)C(NC(=O)c1c(F)cccc1F)C(=O)NCc1ccncc1 (stereo unspecified) | -7.7% (inactive)
13 | Cc1ccc(NC(=O)COC(=O)CN2CCSC2=O)cc1F | 14.3% (inactive)
14 | COc1cccc(Nc2nnc(SCC(=O)N3CC(=O)Nc4ccccc43)s2)c1 | -6.6% (inactive)
15 | Nc1ncnc2c1ncn2[C@@H]1O[C@H](C(=O)N2CCCN(Cc3ccccc3F)CC2)[C@@H](O)[C@H]1O | 18.2% (inactive)
16 | O=[N+]([O-])c1ccccc1NCc1ccccc1Cl | 46.6% (active)
17 | COc1ccc(-c2c(NC(=O)c3ccco3)oc3ccc(Cl)cc3c2=O)cc1 | -71.5% (inactive)
18 | O=P(O)(CP(=O)(c1ccccc1)c1ccccc1)c1ccccc1 | 10.2% (inactive)
19 | O=C(O)CC1S/C(=N\N=C/c2ccccc2O)N(c2ccc(O)cc2)C1=O (stereo unspecified) | -14.4% (inactive)
20 | Clc1ccc(C2[C@H]3CN(CC4CCCCC4)[C@H](c4ccccc4)C34CC2(c2cccnc2)C4)cn1 (stereo partly specified) | 7.6% (inactive)
21 | Cc1cc(NC(=O)CN2C(=O)NC(CCc3ccccc3)C2=O)no1 (stereo unspecified) | 12.2% (inactive)
22 | O=C(OCC(=O)c1cccs1)c1ccc([N+](=O)[O-])o1 | 29.2% (inactive)
23 | O=C(c1ccccc1)c1ccc(OC(=O)N2CCCC2)cc1 | 22.4% (inactive)

Row | Compound | inhibition
24 | Cc1nc(C(=O)NCc2ccccc2)sc1C1(C)CC(c2cccnc2)=NO1 (stereo unspecified) | 8.5% (inactive)
25 | CCCc1ccc(C(=O)COC(=O)CN2C(=O)NC3(CCCCC3C)C2=O)cc1 (stereo unspecified) | 9.6% (inactive)
26 | Nc1ccc2nc3c(=O)[nH]c(=S)[nH]c3nc2c1 | 46.9% (active)
27 | COCC1CCCN(Cc2cn[nH]c2-c2cc3ccccc3o2)C1 (stereo unspecified) | 9.9% (inactive)
28 | CCc1ccccc1NC1c2ccccc2C(=O)N1c1cccnc1 (stereo unspecified) | 41% (active)
29 | CC(C)C[C@@H](CO)N1CCN(Cc2ccc(O)cc2)CCC1=O | -5% (inactive)
30 | CC(=O)N/C(=C\c1ccc(F)cc1)C(=O)NC(Cc1ccccc1)C(=O)O (stereo unspecified) | 2.6% (inactive)
31 | CCCCCCCCCCCCCCCC(=O)OC/C=C(C)/C=C/C=C(C)/C=C/C1=C(C)CCCC1(C)C | 40.9% (active)
32 | O=C(NCCNc1ccccc1[N+](=O)[O-])c1ccccc1F | 19.2% (inactive)
33 | CCCCN1CC(C)(C)[C@H](CC(=O)Nc2ccc(Br)cc2)C1=O | 15.8% (inactive)
34 | COc1ccc(S(=O)(=O)n2cnc3ccccc32)c(C)c1 | 12.5% (inactive)
35 | COc1cc(NC(=O)c2cc([N+](=O)[O-])ccc2Br)ccc1NC(=O)c1ccco1 | 32.3% (inactive)
36 | CCOC(=O)C(C)n1cnc2c(nnn2-c2ccc(F)cc2)c1=O (stereo unspecified) | 6.3% (inactive)
37 | O=c1[nH]c2ccccc2s1 | 44.5% (active)
38 | CCCCNCCS(=O)(=O)NCc1ccccc1 | 61.4% (active)
39 | Cc1ccc(C(=O)Nc2c(-c3ccccc3)[nH][nH]c2=O)cc1 | 12.1% (inactive)
40 | CC(C)CN1CCC1(C)C(=O)Nc1ccc(OC(F)F)cc1 (stereo unspecified) | 5.2% (inactive)
41 | CC(C)CCNC(=O)C1CCC(CNc2c(N3CCC(C)CC3)c(=O)c2=O)CC1 (stereo unspecified) | 42.8% (active)
42 | CC(C)c1nc2oc3c(N4CCN(C)CC4)ncnc3c2c2c1CCC2 | -130% (inactive)
43 | COc1ccc(NC(=O)/C(N=Nc2cccc(S(=O)(=O)Nc3ccc(SC(F)F)cc3)c2)=C(\C)O)cc1 | 38.3% (active)
44 | Cc1ccc(S(=O)(=O)N2CCN(CC(=O)N/N=C/c3ccc(Br)s3)CC2)cc1 | 6% (inactive)
45 | C[C@H](NC(=O)CC[C@H]1O[C@@H](n2ccc(=O)[nH]c2=O)[C@H](O)[C@@H]1O)c1cccc2ccccc12 | 20.1% (inactive)
46 | Cc1cccc(OCC(=O)NC(=S)Nc2ccccc2N2CCOCC2)c1 | 43.3% (active)

Row | Compound | inhibition
47 | Cc1ccc(S(=O)(=O)N2CCN(S(=O)(=O)N3CCOCC3)CC2)cc1 | 6.5% (inactive)
48 | CC(=O)Nc1ccc(S(=O)(=O)N2CCC(NC(=O)c3ccccc3)CC2)cc1 | 9% (inactive)
49 | COc1ccc(S(=O)(=O)N/N=C\c2ccc(OC)c(COc3ccc(C)cc3[N+](=O)[O-])c2)cc1 | 10.6% (inactive)
50 | Cc1ccc(S(=O)(=O)N[C@H](CO)C(C)C)cc1 | 11.7% (inactive)
51 | CC(C)Cc1nnc(NC(=O)CCc2ccccc2)s1 | 2.2% (inactive)
52 | COc1ccc2c(c1)C(C)=CC(C)(C)N2C(=O)Nc1ccccc1 | -486% (inactive)
53 | CC1(C(=O)Nc2cccc3c2CCCC3)CCN1C(=O)CCc1ccc(Cl)cc1Cl (stereo unspecified) | 10.4% (inactive)
54 | Cc1cc2c(C)nc(N/N=C/c3ccccc3)nc2o1 | -29.4% (inactive)
55 | CCn1c(=O)cc(SCC(=O)NCCC2=CCCCC2)c2ccccc21 | -40.2% (inactive)
56 | CCn1c2ccc(F)cc2c2nnc(SCCN3CCOCC3)nc21 | 11.3% (inactive)
57 | COCCNc1nc(-n2nc(C)cc2C)nc2sc3c(c12)CCCC3 | -415% (inactive)
58 | CCCCNS(=O)(=O)CCNCc1ccccc1OC | 5.2% (inactive)
59 | Cc1ccc(S(=O)(=O)N/N=C(\c2ccccc2)C2CC2)cc1 | 3.3% (inactive)
60 | CC(C)c1ccc(NC(=O)[C@@H](NC(=O)N2CC(=O)Nc3ccccc32)C(C)C)cc1 | 8.3% (inactive)
61 | Cc1ccc(C(=O)COC(=O)CCCC(=O)NC2CCCCC2)cc1[N+](=O)[O-] | 19.6% (inactive)
62 | C/C(=N\NC(=O)c1ccc(C)cc1)C1C(=O)c2ccccc2C1=O | 38.5% (inactive)
63 | Cc1ccc(NC(=S)N(CCCN2CCCC2)Cc2cccn2Cc2ccc(Cl)cc2)cc1 | 14.9% (inactive)
64 | COC(=O)c1cc(NC2c3ccccc3C(=O)N2c2ccc(Cl)cn2)cc(C(=O)OC)c1 (stereo unspecified) | -28% (inactive)
65 | Nc1c(C(=O)c2cccs2)sc2nsc(SCCN3CCCCC3)c12 | 16.8% (inactive)
66 | O=C(C[C@H]1C(=O)N(c2ccc(F)c(F)c2)C[C@@H]1Cc1ccccc1)Nc1ccccc1 | 1.6% (inactive)
67 | COc1ccc(C(=O)C(C)OC(=O)c2cccc(S(=O)(=O)Nc3c(C)n(C)n(-c4ccccc4)c3=O)c2)cc1 (stereo unspecified) | 5.8% (inactive)
68 | COCCNC(=O)NC(=O)COC(=O)C1(c2ccc(Cl)cc2)CC1 | 6.8% (inactive)
69 | Cc1cc(NC(=O)CCC(=O)N(Cc2ccccc2)C(C(=O)NC2CCCC2)c2ccc(C)o2)no1 (stereo unspecified) | 1.5% (inactive)

Row | Compound | inhibition
70 | Cc1nc2ccccc2c(=O)n1-c1ccc(NS(=O)(=O)c2ccc(F)cc2F)cc1 | 5.4% (inactive)
71 | COC(=O)CNC(=O)c1ccc2c(c1)S(=O)(=O)c1ccccc1C2=O | 23.2% (inactive)
72 | NC(=O)C1CC=CCC1C(=O)OCC(Cl)=C(Cl)Cl (stereo unspecified) | 1.1% (inactive)
73 | CSc1ncc(C(=O)NCCCc2ccccc2)c(C)n1 | -24.7% (inactive)
74 | CC(C)(C)NC(=O)C(CCc1ccccc1)n1c(=O)c(-c2ccccc2)nc2ccccc21 (stereo unspecified) | -332% (inactive)
75 | O=C1c2ccccc2C(=O)C1C(=O)C1CC1 | 37.6% (active)
76 | CCCCNC(=O)C(C)N(CCN(C)C)C(=O)CCCN1C(=O)NC(c2ccc(Cl)cc2)C(C(=O)OCc2ccccc2)=C1C (stereo unspecified) | 12.8% (inactive)
77 | O=C(c1cccnc1)N(c1cc2sc(=O)oc2c2ccccc12)S(=O)(=O)c1ccccc1 | 7.7% (inactive)
78 | CCn1c(C)nc2c1C(=O)c1ccccc1C2=O | 53.2% (active)
79 | O=[N+]([O-])c1ccc(C=Nc2ccc(Cl)cc2Cl)s1 | 69% (active)
80 | O=C(c1cccc(F)c1)N1CCC(O)(c2cccnc2)CC1 | 18.5% (inactive)
81 | Cc1cc(NS(=O)(=O)c2ccccc2)no1 | 11.5% (inactive)
82 | O=C(COc1ccccc1)N1CCc2ccccc2C1 | 42.5% (active)
83 | O=C(CNCc1ccc(Cl)cc1)Nc1cccc(C(=O)O)c1 | 23% (inactive)
84 | COc1cccc(N2CC(C(=O)NCc3n[nH]c(=O)c4ccccc34)CC2=O)c1 (stereo unspecified) | -0.8% (inactive)
85 | Clc1ccc(C2=CSC3=Nc4cccc5cccc(c45)N23)cc1 | 70.7% (active)
86 | Cc1ccc(N(C(=O)c2ccc(S(=O)(=O)N(C)C)cc2)C2C=CS(=O)(=O)C2)cc1 (stereo unspecified) | 9.3% (inactive)
87 | CCN(CC(=O)NC(C)C)C(=O)c1cc(S(=O)(=O)N2CCCCC2)ccc1N1CCCCC1 | 2.8% (inactive)
88 | Cc1nc(SCC(=O)c2ccccc2)c([N+](=O)[O-])[nH]1 | 41.9% (active)
89 | CS(=O)(=O)c1ccc(C(=O)OCC(=O)NNC(=O)COc2ccc(Cl)cc2)cc1 | 11.8% (inactive)
90 | O=C(NNc1nc(N2CCCC2)nc(N2CCCC2)n1)c1ccccc1 | 5.2% (inactive)
91 | CC(C)CC[n+]1ccn(C2=C([O-])c3ccccc3C(=O)/C2=N\S(=O)(=O)c2ccccc2)c1 | 54% (active)

Source: PubChem BioAssay AID602440 (Sanford-Burnham Center for Chemical Genomics, 2012)
